Laboratory results as given in PubChem BioAssay (NCATS).
Records with an inconclusive call do not appear. A call without a number means that no potency is given here. Active and inactive are the calls of the source. Unless noted, the call rests on the fitted dose curve; in most records, active means well fitted curve in the direction sought with a large enough effect; inconclusive means small, poorly fitted or top-dose-only effect, or another doubt; inactive means no such curve, though single readings can be large; an effect the other way counts as inactive or inconclusive.

Key:
[1] = target: Calcium and integrin-binding protein 1 (Homo sapiens) (UniProt Q99828); experiment: Primary qHTS for Identification of Calcium Integrin Binding Protein 1 (CIB1) Competitor (AID 1508620);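 further: GST tagged CIB1 binding a fluorescein labelled alphaIIb integrin peptide tracer; top concentration of the series differs between compounds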
Procedure, shortened: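 Fluorescence polarization competition: GST-tagged CIB1 (1 uM final) preincubated with compound 15 min at room temperature, then FITC-labelled alphaIIb peptide (100 nM final) added. After 15 min at room temperature, polarization read at Ex 480/Em 540.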

[2] = Primary qHTS for small molecule stabilizers of the endoplasmic reticulum resident proteome: Secreted ER Calcium Modulated Protein (SERCaMP) assay (AID 1508630)
Procedure, shortened: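 GLuc-SERCaMP-expressing SH-SY5Y cells, pretreated 16 h with compound, are challenged with thapsigargin to empty ER calcium stores; after 4 h, coelenterazine is added directly to the medium and luminescence is imaged.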

[3] = target: Cytochrome P450 2D6 (Homo sapiens) (UniProt P10635); experiment: Cytochrome P450 family 2 subfamily D member 6 (CYP2D6) small molecule antagonists: luciferase biochemical (cell-free) qHTS assay (AID 1645840; active means well fitted curve in the direction sought with a large enough effect in the repeat runs; an effect the other way counts as inactive or inconclusive; further: series mostly up to about 57 µM; nearly all actives have a fitted effect of over 55% in size)
Procedure, shortened: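 P450-Glo luminescent screen: recombinant CYP2D6 enzyme–proluciferin substrate mix preincubated with compound 10 min at room temperature, then NADPH regeneration added for 1 h at room temperature. Detection reagent added for 20 min; luciferin light read as relative luminescence units.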

[4] = target: Cytochrome P450 2C9 (Homo sapiens) (UniProt P11712); experiment: Cytochrome P450 family 2 subfamily C member 9 (CYP2C9) small molecule antagonists: luciferase biochemical (cell-free) qHTS assay (AID 1645842; active means well fitted curve in the direction sought with a large enough effect in the repeat runs; an effect the other way counts as inactive or inconclusive; further: nearly all actives have a fitted effect of over 55% in size; further: potency means the concentration at half of the fitted maximal effect)
Procedure, shortened: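 Luminescence, after 20 min with luciferin detection reagent, reflected CYP2C9 turnover during a 1 h NADPH-driven reaction at 37C. Enzyme-substrate mix contained 0.4% bovine serum albumin and was preincubated with compound 10 min at room temperature.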

Chain of Calcium and integrin-binding protein 1 (Homo sapiens) (Q99828 whole entry, looked up): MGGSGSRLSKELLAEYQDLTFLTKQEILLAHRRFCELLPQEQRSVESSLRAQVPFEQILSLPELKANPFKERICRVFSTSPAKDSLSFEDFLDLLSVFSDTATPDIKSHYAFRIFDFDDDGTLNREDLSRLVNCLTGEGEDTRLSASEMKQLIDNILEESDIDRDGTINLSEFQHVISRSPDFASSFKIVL
Chain of Cytochrome P450 2D6 (Homo sapiens) (P10635 whole entry, looked up): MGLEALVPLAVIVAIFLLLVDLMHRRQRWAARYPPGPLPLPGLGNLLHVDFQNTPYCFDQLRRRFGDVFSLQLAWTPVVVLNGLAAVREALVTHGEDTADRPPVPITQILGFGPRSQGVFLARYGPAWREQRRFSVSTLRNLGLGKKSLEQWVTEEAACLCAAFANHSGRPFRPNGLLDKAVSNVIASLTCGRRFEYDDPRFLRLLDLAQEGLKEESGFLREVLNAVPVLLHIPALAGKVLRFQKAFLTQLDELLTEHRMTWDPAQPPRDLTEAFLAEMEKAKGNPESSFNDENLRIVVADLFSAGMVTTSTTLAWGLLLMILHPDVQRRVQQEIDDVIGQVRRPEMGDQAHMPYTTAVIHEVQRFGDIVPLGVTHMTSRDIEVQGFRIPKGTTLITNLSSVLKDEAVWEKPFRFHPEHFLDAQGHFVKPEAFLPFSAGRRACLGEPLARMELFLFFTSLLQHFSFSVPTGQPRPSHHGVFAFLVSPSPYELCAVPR
Chain of Cytochrome P450 2C9 (Homo sapiens) (P11712 whole entry, looked up): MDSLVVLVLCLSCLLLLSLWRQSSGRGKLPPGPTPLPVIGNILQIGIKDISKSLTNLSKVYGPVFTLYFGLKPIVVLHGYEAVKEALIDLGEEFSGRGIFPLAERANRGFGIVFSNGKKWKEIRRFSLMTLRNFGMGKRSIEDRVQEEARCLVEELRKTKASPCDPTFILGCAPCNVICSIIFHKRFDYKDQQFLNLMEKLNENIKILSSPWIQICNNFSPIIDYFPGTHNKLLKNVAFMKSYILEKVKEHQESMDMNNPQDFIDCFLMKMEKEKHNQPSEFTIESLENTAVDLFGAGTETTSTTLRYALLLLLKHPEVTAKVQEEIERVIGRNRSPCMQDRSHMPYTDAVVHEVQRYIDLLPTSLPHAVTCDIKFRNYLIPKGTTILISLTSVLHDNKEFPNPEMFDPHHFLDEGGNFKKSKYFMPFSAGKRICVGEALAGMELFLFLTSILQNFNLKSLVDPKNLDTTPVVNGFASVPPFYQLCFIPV

Row | Compound | Potency [1] | outcome [2] | Potency [3] | Potency [4]
1 | COc1cc(CCc2cc(NC(=O)c3ccc(N4C[C@@H](C)N[C@@H](C)C4)cc3)n[nH]2)cc(OC)c1 | inactive | inactive |  | 
2 | Cn1cnc2c(F)c(Nc3ccc(Br)cc3F)c(C(=O)NOCCO)cc21 | inactive | inactive | inactive | 9.52 µM (active)
3 | CC[C@H]1OC(=O)[C@H](C)[C@@H](O[C@H]2C[C@@](C)(OC)[C@@H](O)[C@H](C)O2)[C@H](C)[C@@H](O[C@@H]2O[C@H](C)C[C@H](N(C)C)[C@@H]2O)[C@](C)(OC)C[C@@H](C)C(=O)[C@H](C)[C@@H](O)[C@]1(C)O | inactive | inactive |  | 
4 | CN[C@@H]1C[C@H]2O[C@@](C)([C@H]1OC)n1c3ccccc3c3c4c(c5c6ccccc6n2c5c31)C(=O)N[C@H]4O | inactive | inactive |  | 
5 | FC(F)c1nc2ccccc2n1-c1nc(N2CCOCC2)nc(N2CCOCC2)n1 | inactive | inactive | inactive | 1.69 µM (active)
6 | Oc1cc2c(cc1O)C1c3ccc(O)c(O)c3OCC1(O)C2 (configuration not stated) | inactive |  | inactive | 21.3 µM (active)
7 | CC(C)c1cc(C(C)C)c(CC(=O)NS(=O)(=O)Oc2c(C(C)C)cccc2C(C)C)c(C(C)C)c1 | inactive | inactive |  | 
8 | Oc1ccc([C@@H]2Oc3ccc(O)cc3[C@@H]3CCC[C@@H]32)cc1 | inactive | inactive |  | inactive
